High-throughput results deposited in PubChem BioAssay by Broad Institute.
aSyn UTR act: Activators working through SNCA 5'UTR binding (MLPCN). alpha-synuclein 5'UTR reporter, activators screen. activity score, % (tested at 7.5 µM), hits read low. 300,000 tested, 7.1% active; in the data active = activity score below about -60%
Of the large screens only hits and unclear results are named; the others gave an inactive call. Not all results are given here.

c1ccc(COc2ccc3nocc3c2)cc1	aSyn UTR act -104
Cc1ccnc2nc(C(=O)Nc3ccc(N4CCOCC4)cc3)nn12	aSyn UTR act -73
O=C(Nc1ccc(Cl)c(Cl)c1)OCc1cncs1	aSyn UTR act -97
O=C(Cc1ccccc1[N+](=O)[O-])NCc1ccc(Cl)cc1Cl	aSyn UTR act -142.2
COc1ccc2c(c1)CC/C(=C\C=C\c1ccccc1OC)C2=O	aSyn UTR act -134
COC(=O)c1ccc2nc(NC(=O)C(C)(C)C)sc2c1	none
Oc1ccccc1NCC(O)Cn1ccc2ccccc21 (stereo not drawn)	aSyn UTR act -113
Cc1ccccc1OCCNC(=O)c1ccc2ccccc2n1	aSyn UTR act -148.7
Cc1ccc2cc3cc(C(=O)N4CCCCC4C)oc3nc2c1 (stereo not drawn)	aSyn UTR act -199.7
COCCNC(=O)CSc1nc(-c2ccccc2)cs1	aSyn UTR act -72.5
CCCc1ccc2oc(C(=O)N(C)Cc3ccn[nH]3)c(C)c2c1	aSyn UTR act -85
CCOC(=O)c1sc(NC(=O)CSc2nc3c(cc2C#N)CCCCCC3)c(C#N)c1C	aSyn UTR act -74.0
COc1cc(C=O)ccc1OCCSc1ccc(Cl)cc1	aSyn UTR act -87
COc1ccccc1C(=O)Nc1ccc(-c2nnn(CC(=O)N3CCN(C(=O)c4ccco4)CC3)n2)cc1	aSyn UTR act -79
CC(=O)Nc1cccc(OCCCNC(=O)c2ccc(C(C)(C)C)cc2)c1	aSyn UTR act -72
COc1ccc(NC(=O)c2ccc(C)cc2Cl)c([N+](=O)[O-])c1	aSyn UTR act -131
CN1CCN(C(=O)CCCN2C(=O)/C(=C/c3cccc(Br)c3)SC2=S)CC1	aSyn UTR act -218.5
Cc1ccc(NC(=O)C(C)N=C2NS(=O)(=O)c3ccccc32)cc1F (stereo not drawn)	aSyn UTR act -96
O=C(COc1cccc2c1CCNC2=O)Nc1cccc(C(F)(F)F)c1	aSyn UTR act -84
Cc1cc(C(=O)COc2ncnc3sccc23)c(C)n1C	aSyn UTR act -125
O=C(Nc1cccnc1Cl)c1noc2c1CCc1ccccc1-2	aSyn UTR act -124
N#CC(c1ccc(Cl)cc1)c1ccc2c(C(F)(F)F)cc(C(F)(F)F)nc2n1 (stereo not drawn)	none
COc1ccc(NC(=O)CSc2n[nH]c(N)n2)cc1OC	aSyn UTR act -92
Cc1cccc2sc(NC(=O)C3CCCO3)nc12 (stereo not drawn)	aSyn UTR act -126
COc1cccc(C(=O)O/N=C(\N)c2ccc([N+](=O)[O-])cc2)c1	aSyn UTR act -163.9
c1ccc(Sc2ncnc3c2oc2ccccc23)cc1	aSyn UTR act -180
CCc1ccc(S(=O)(=O)Nc2cc3c(cc2C)n(C)c(=O)n3C)cc1	aSyn UTR act -91.8
Oc1c(N=NC(=S)Nc2ccccc2F)c2ccccc2n1Cc1ccc(Cl)cc1	none
COc1ccc(/C=C2/SC(=S)N(CCCC(=O)Nc3ccc(O)cc3)C2=O)cc1	none
Cc1csc(NC(=O)COc2ccc3c(C)cc(=O)oc3c2)n1	aSyn UTR act -62.4
O=C(CCc1ccncc1)NC1CCCc2c1cnn2-c1cc(F)cc(F)c1 (stereo not drawn)	none
O=C(Nc1ccc(NC(=O)C2CCCCC2)nc1)c1cccs1	aSyn UTR act -124
N/C(Cc1cccs1)=N\OC(=O)COc1ccc(Cl)cc1Cl	aSyn UTR act -154
COc1cc(OC)cc(C(=O)O/N=C(\N)c2ccncc2)c1	aSyn UTR act -68
COCCCN=C1NN=C(c2cc(C)n(Cc3ccco3)c2C)CS1	none
Clc1ccc(-c2cc3ccccc3[nH]2)cc1	aSyn UTR act -217.6
N/C(=N\OC(=O)c1ccco1)c1cccc([N+](=O)[O-])c1	aSyn UTR act -210
O=C(Nc1ccccc1)c1ccccc1O	aSyn UTR act -151.2
CCOC(=O)C1(Cc2ccccc2Cl)CCN(C(=O)c2cc(C)on2)CC1	aSyn UTR act -83
COc1ccc(CSc2nc3ccccc3[nH]2)cc1	aSyn UTR act -189.1
CN1CCN(CC(=O)N(C)c2nc(-c3ccccc3)cs2)CC1	aSyn UTR act -150.1
Cc1ccc(NC(=O)c2ccco2)cc1C	aSyn UTR act -103
O=[N+]([O-])c1ccc(N2CCc3ccccc3C2)nc1	aSyn UTR act -66
Cc1cc(/C=C2\SC(=S)NC2=O)c(C)n1-c1cccc(O)c1	aSyn UTR act -110.7
O=C(Nc1ccc(Cl)cc1)c1csc(-c2ccncc2)n1	aSyn UTR act -66
O=C(CSc1ccccc1)Nc1ccc(-c2nc3ccccc3[nH]2)cc1	aSyn UTR act -171
Cc1ccc2c(c1)sc1nc(=O)n(-c3ccccc3)c(=O)n12	aSyn UTR act -68.4
CN1CCN(Cc2nc(N)nc(Nc3ccc4c(c3)OCCO4)n2)CC1	aSyn UTR act -91
COc1ccc(-c2cn3c(C)c(C(=O)NC(C)C)sc3n2)cc1	aSyn UTR act -77.8
Cc1cc2oc3cc(NCCC4CCCN4C)ccc3c(=O)c2cc1C (stereo not drawn)	aSyn UTR act -184.2
COCCCNC(=O)C(=O)Nc1ccc2c(c1)N(S(=O)(=O)c1cccs1)CCC2	none
Cc1cc(=O)oc2cc(NC(=O)c3cccc(Br)c3)ccc12	aSyn UTR act -166
Cn1c(=O)c2nc(-c3ccccc3)oc2c2ccccc21	aSyn UTR act -69
O=C(CCCN1C(=O)/C(=C/c2ccccc2Cl)SC1=S)NNC(=O)c1ccccc1Cl	none
Cc1ccc(Nc2nnc(-c3ccccc3N)o2)cc1C	aSyn UTR act -135
Cc1ccc(NCC(=O)N=Nc2c(O)[nH]c3ccc([N+](=O)[O-])cc23)cc1	aSyn UTR act -172
OC1(C(F)(F)F)CC(O)(C(F)(F)F)n2nc(-c3ccccc3)cc2N1 (stereo not drawn)	aSyn UTR act -126
C=CCn1cccc(C(=O)Nc2ccc(Cl)cc2)c1=O	aSyn UTR act -140.9
Cc1ccc2nc(C)/c(=N\O)c(C)nc2c1	aSyn UTR act -239
Cc1nc2ccc(C(=O)Nc3ccccc3Cl)cc2s1	aSyn UTR act -235.3
CCn1c(SCc2ccc(OC)cc2)nnc1-c1ccncc1	aSyn UTR act -106
Cc1cccc(Nc2nc(N)c([N+](=O)[O-])c(N3CCCC(C)C3)n2)c1 (stereo not drawn)	none
O=C1NC(=S)S/C1=C\c1coc2ccccc2c1=O	aSyn UTR act -85
CC(C)/C(=N\NC(=O)Nc1ccccc1)c1ccccc1	aSyn UTR act -70
CC1=CC2=NC(=O)/C(=C\c3cccn3CCOc3ccc(C)c(C)c3)C(=N)N2O1	aSyn UTR act -95
Cc1ccc(NC(=O)c2ccc3nsnc3c2)c(C)c1	aSyn UTR act -102
CCn1ncc(Br)c1C(=O)Nc1ccc2c(c1)OCCO2	aSyn UTR act -94
COc1ccc(-n2ncc3c(NCc4cccs4)ncnc32)cc1	aSyn UTR act -170.7
O=C(Nc1ccccc1C(F)(F)F)c1cc2ccccc2o1	aSyn UTR act -209
COc1cccc(/C=N/Nc2ncnc(Cl)c2N)c1O	none
CCCCCCCCn1ccc(=N)cc1	none
CCOc1ccccc1C(=O)Nc1ccsc1C(=O)OC	none
COC(=O)c1ccc(NC(=O)C(=O)c2cccn2C)cc1	aSyn UTR act -109.1
Cc1ccc(-c2nnc(NC(=O)c3ccco3)s2)cc1	aSyn UTR act -84
CC(=O)Nc1cccc(/C(C)=N/Nc2nc3ccccc3s2)c1	aSyn UTR act -224
Oc1ccc(-c2nccc(-c3ccccn3)n2)cc1	aSyn UTR act -188.3
COc1ccc(/C=N/NC(=O)c2cccs2)c2ccccc12	aSyn UTR act -62
CC(=O)Nc1ccc(NC(=S)NC(=O)c2cc3ccccc3o2)cc1	aSyn UTR act -70.5
CCOC(=O)c1ccc(NCCOC)c([N+](=O)[O-])c1	aSyn UTR act -91
